# IL1B secr inh: blocks inflammasome-driven IL-1 beta release | THP-1 LPS/ATP IL-1B secretion, AlphaLISA, 16 h; active compounds read low | 360,000 tested, 4.7% active | activity change, % at 57.5 µM; in the data active = activity change below about -50%; inconclusive = mostly about -30% to -49%
#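 Secreted IL-1B measured by AlphaLISA bead assay after 16 h compound exposure of THP-1 cells; compounds (final up to 57.5 uM) added 1 h before LPS (250 ng/mL) and ATP (1.25 mM) stimulation; lower signal means less secretion.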
# HT1080NT lethal: kills 2HG-producing HT-1080-NT fibrosarcoma cells. HT-1080-NT fibrosarcoma viability, CellTiter-Glo ATP luminescence, 48 h. Potency, µM (top dose mostly 46.1 µM), for inactives: at the top dose activity, negative = less viability, usual class: cytotoxic. 360,000 tested, 1.6% active. AID 686970;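 also: NT is the 2HG producing partner of a matched IDH1 knockdown line; potency is read from the fitted curve at half-maximal effect; 0% = DMSO-treated cells and -100% = media-only wells without cells; nearly all actives have a fitted effect of over 55% in size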
#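 HT-1080-NT; 750 cells/well; 5% FBS RPMI; 48 h compound, 37 degrees C; CellTiter-Glo luminescence; curve fitting and curve-class assignment.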
# HT1080 IDH1KD tx: toxicity to HT-1080 IDH1 knockdown cells (counter line); Potency, µM (highest dose often 46.1 µM), for the others: top-dose activity, negative = toxicity, hits mostly cytotoxic; HT-1080 IDH1 knockdown viability, ATP luminescence, 48 h; 360,000 tested, 2% active;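 also: potency is read from the fitted curve at half-maximal effect; 0% = DMSO wells and -100% = cell-free medium wells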
#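 Using the IDH1-knockdown HT-1080 line run in the same batch and compound series as the NT line, viability after 48 h at 37 °C was determined by CellTiter-Glo luminescence and expressed as % activity.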
# TDP1 cell noCPT: qHTS for Inhibitors of human tyrosyl-DNA phosphodiesterase 1 (TDP1): qHTS in cells in absence of CPT. DT40 Tdp1-/- hTDP1 cells, no CPT, ATP luminescence, 48 h. Potency, µM (top dose mostly 46.2 µM), for the others: at the highest dose activity change, negative = growth inhibition, usual class: inhibitors. AID 686978, 2013. 420,000 tested, 15% active; also: potency is read from the fitted curve at half-maximal effect; nearly all actives have a fitted effect of over 55% in size
#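 Growth kinetics read by CellTiter-Glo luminescence after ≥48 hr at 37 °C. Cells: DT40 Tdp1-/- stably carrying human TDP1, 400 per well, compound exposure in the absence of CPT (DMSO vehicle).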
# DT40 TDP1 CPT: DT40-hTDP1 cell growth loss with CPT. chicken DT40 Tdp1-/-;hTDP1 cells + 20 nM CPT, ATP luminescence, 48 h. Potency, µM (top dose mostly 46.2 µM), for inactives: top-dose activity change, negative = growth inhibition, usual class: inhibitors. 420,000 tested, 12% active; also: potency is read from the fitted curve at half-maximal effect; nearly all actives have a fitted effect of over 55% in size
#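 Chicken DT40 Tdp1-/- cells complemented with human TDP1, 400 cells/well, exposed to compounds plus 20 nM camptothecin for at least 48 h at 37 C; viability read as ATP content by CellTiter-Glo luminescence.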
# uPA surface inh: blocks generation of uPA at the cell surface. Potency, µM (titrated, usually from 38.3 µM), without a hit: at the highest dose activity change, negative = inhibition, usual class: inhibitors. cell surface uPA generation assay, qHTS. AID 540303. 330,000 tested, 0.31% active; active = well fitted inhibition curve with a large enough effect; inconclusive = small, poorly fitted or top-dose-only effect; inactive = no such curve, though single readings can be large or run the other way; tested in mouse RAW 264.7 cells; also: potency is read from the fitted curve at half-maximal effect; nearly all actives have a fitted effect of over 55% in size
# An asterisk follows results filed as active; u = inconclusive; x = no result given; [ ] = another dose, or the depositor's remark. Sampled rows, rich in hits. Any-hit rate of the full collection: about 19%. Unless noted, calls follow the shape of the dose curve; as a rule, active = well fitted curve in the direction sought with a large enough effect; inconclusive = small, poorly fitted or top-dose-only effect, or another doubt; inactive = no such curve, though single readings can be large; an effect the other way counts as inactive or inconclusive. Unless noted, % is scaled to controls: 0 for no effect and ±100 for the full control effect.
SMILES,IL1B secr inh,HT1080NT lethal,HT1080 IDH1KD tx,TDP1 cell noCPT,DT40 TDP1 CPT,uPA surface inh
COc1ccc(C(=O)Nc2ccc(OCc3cc(=O)n4ccccc4n3)cc2)cc1,x,x,x,-25%,2%,x
CCOC(=O)c1c(NC(=O)CSc2nnc(-c3c[nH]c4ccccc34)n2C)sc2c1CCCC2,-21,0%,4%,u,u,14%
Cc1ccc(C)c(S(=O)(=O)N2CCN(C(=O)CCC(=O)c3cc(C)sc3C)CC2)c1,-54*,3%,-15%,23µM*,u,-9%
CCCCCCCCCCCCCCCCCCCCCCO,x,x,x,1%,6%,x
CCN(CC)C(=O)c1sc(NC(=O)C(Sc2ccccc2)c2ccccc2)c(C(=O)OC(C)C)c1C (configuration not stated),-18,-9%,-12%,16µM*,u,-3%
COc1ccc(N(C)S(=O)(=O)c2cccc(C(=O)NCc3ccc4c(c3)OCO4)c2)cc1,u,-14%,-2%,u,u,1%
COc1ccc(C(C)(C)C)cc1NS(=O)(=O)c1cccc2cccnc12,u,-10%,-1%,18µM*,26µM*,0%
O=C(CN1CCN(c2ccccc2O)CC1)Nc1cccnc1Cl,-10,-2%,-7%,-13%,-22%,-3%
Cc1[nH]c2c(Cl)cccc2c1CCNC(=O)C1CCCCC1C(=O)OCC(F)(F)F (configuration not stated),-80*,-20%,-7%,-26%,14%,-7%
O=C(Nc1ccccc1OCc1cc(=O)n2ccccc2n1)Nc1ccccc1C(F)(F)F,x,x,x,-9%,5%,x
CC1Cc2cc(S(=O)(=O)N3CCN(c4ccc(Cl)cc4)CC3)ccc2N1C(=O)C1CC1 (configuration not stated),-17,-16%,-3%,13µM*,16µM*,-2%
Nc1nonc1-n1nnc(C(=O)N/N=C/c2ccccc2Cl)c1COc1ccc(F)cc1,-6,-7%,-3%,u,1%,1%
CCOc1ccccc1NC(=O)NCCn1c(=O)oc2ccc(C)cc21,x,x,x,u,-27%,x
N#Cc1c(NC(=O)c2ccccc2)sc2c1CCC2,20,u,u,16µM*,18µM*,-9%
COc1ccc(C2CC3(CC(C)(C)NC(SC)=N3)Oc3cc(O)cc(C)c32)cc1 (configuration not stated),u,u,u,5.2µM*,4.6µM*,-9%
CC1(C)CC2(CC(c3ccccc3)c3ccc(O)cc3O2)NC(=S)N1 (configuration not stated),33,-17%,-21%,9.2µM*,u,6%
COc1ccc(CN2CCN(Cc3c[nH]c4ccccc34)CC2)cc1OC,-25,0%,-14%,-12%,-29%,x
Cc1cc(C)c(C(=O)COc2cccnc2[N+](=O)[O-])cc1C,2,u,u,5.8µM*,4.1µM*,-8%
CC1C(c2ccccc2)=Nn2c(=O)n(-c3ccccc3)c(=O)n21 (configuration not stated),41,-2%,3%,23µM*,u,x
CCCn1c(SC(C)C(=O)NC2CCCC2)n[nH]c1=O (configuration not stated),-4,4%,5%,3%,11%,6%
CC1CC(C)(C)OC(c2ccc(C(C)C)cc2)O1 (configuration not stated),13,0%,4%,-1%,5%,13%
O=C(c1ccc([N+](=O)[O-])cc1)N1CCN(Cc2ccccc2)CC1,19,5%,2%,-12%,-12%,5%
Cn1c(=O)c2c(-c3ccccc3Cl)n(Cc3ccc(Cl)cc3)cc2n(C)c1=O,x,x,x,6.5µM*,8.2µM*,x
COc1ccc(Cl)cc1NC(=O)c1c(NCc2cccnc2)sc2c1CCCC2,x,x,x,15µM*,23µM*,x
CCN(CC)S(=O)(=O)c1ccc(C)c(NC(=S)Nc2cccc(S(=O)(=O)N3CCCCCC3)c2)c1,u,-1%,u,23µM*,u,3%
SMILES,IL1B secr inh,HT1080NT lethal,HT1080 IDH1KD tx,TDP1 cell noCPT,DT40 TDP1 CPT,uPA surface inh
CC(C)(C)C(=O)COc1ccccc1[N+](=O)[O-],-16,1%,0%,u,15µM*,1%
CCOc1c2c(c(-c3ccc4c(c3)OCO4)c3cc(OC)c(OC)cc13)C(=O)OC2,x,x,x,0.56µM*,0.89µM*,x
Cc1ccnc(N/C=C(\C#N)c2nc(-c3cccc(Br)c3)cs2)c1,-8,-11%,u,18µM*,21µM*,-3%
CCOC(=O)C1CCN(C(=O)CCC2CCCC2)CC1,-5,1%,4%,-3%,1%,22%
CC1CCCC12NC(=O)NC2=O (configuration not stated),5,15%,16%,6%,-24%,4%
Cn1nnnc1SCC(=O)N1c2ccccc2Sc2ccccc21,10,-2%,4%,15µM*,10µM*,-1%
CCN1CCN(CCNC(=O)c2ccc3nc(-c4cccc(C)c4)c(-c4cccc(C)c4)nc3c2)CC1,0,-2%,-21%,16µM*,16µM*,1%
O=C(N/N=C/c1cc(Cl)ccc1O)c1ccncc1,217,6.5µM*,4.1µM*,3.3µM*,5.8µM*,-10%
CCn1c(=O)cc(OCC(=O)NCCc2cccc(C)c2)c2ccccc21,-3,-9%,-25%,u,u,1%
Cc1cc2nc(C3CCN(CC4COc5ccccc5O4)CC3)[nH]c2cc1C (configuration not stated),u,15µM*,u,8.2µM*,7.3µM*,u
Cc1ccnc2ccc(-c3nc4ccccc4o3)cc12,-12,-1%,-10%,10µM*,21µM*,-6%
Clc1ccc(/C=C/c2ncc[nH]2)c(Cl)c1,0,7%,8%,-11%,-26%,u
Cc1ccc(-c2nn(CC(=O)NCc3ccccc3)c3c2cnc2ccc(F)cc23)cc1C,x,x,x,3%,-29%,x
COc1ccc(NC(=O)COC(=O)CCNC(=O)c2ccco2)cc1Cl,-6,1%,6%,2%,0%,u

# Source: PubChem BioAssay
